Screens from PubChem.
This is a sample that favours compounds with a hit; in the whole collection about 2% have one here.
A3A deaminase: APOBEC3A ssDNA deaminase inhibitors, primary screen, selectivity assay for APOBEC3G inhibitor project, biochemical, FAM/TAMRA oligo cleavage fluorescence; DNA dC->dU-editing enzyme APOBEC-3A (Homo sapiens), P31941; recombinant A3A, FAM/TAMRA ssDNA deamination fluorescence; inhibition, % at 20 µM; 0.41% of 330,000 active;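 active = at least 40% inhibition at 20 µM here, with at most 30% in a related deaminase screen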;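 also: plate controls were A3A with DMSO for no effect and wells lacking A3A enzyme for full effect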
GC-A act: GC-A stimulated cGMP production enhancers – HEK293 GC-A cells, cGMP TR-FRET, EC30 ANP, primary screen. 0% at EC30 ANP, 100% saturating ANP. AID 1671463, 2021. Atrial natriuretic peptide receptor 1 (Homo sapiens), P16066. activation, % at 10 µM. 0.14% of 370,000 active; in the data active = activation above about 40%
Neddyl block: inhibitors of cullin neddylation, primary screen, biochemical, TR-FRET, uHTS, NAE and Ubc12; inhibition, % at 25 µM; NEDD8-conjugating enzyme Ubc12 (Homo sapiens) + NEDD8-activating enzyme E1 regulatory …; 0.58% of 360,000 active; in the data active = inhibition above about 36%
A3G deaminase: APOBEC3G DNA deaminase inhibitors, primary screen, biochemical, fluorescence, single-stranded DNA substrate, uHTS; DNA dC->dU-editing enzyme APOBEC-3G (Homo sapiens), Q9HC16; inhibition, % at 20 µM; 0.28% of 330,000 active; recombinant A3G, ssDNA deamination FAM/TAMRA fluorescence;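 active = inhibition of at least 40% at 20 µM, with no more than 30% in the related APOBEC3A deaminase screen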;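 also: plate controls were DMSO wells with A3G for no effect and wells lacking A3G enzyme for full effect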
Target sequence (Q9HC16 whole entry, looked up): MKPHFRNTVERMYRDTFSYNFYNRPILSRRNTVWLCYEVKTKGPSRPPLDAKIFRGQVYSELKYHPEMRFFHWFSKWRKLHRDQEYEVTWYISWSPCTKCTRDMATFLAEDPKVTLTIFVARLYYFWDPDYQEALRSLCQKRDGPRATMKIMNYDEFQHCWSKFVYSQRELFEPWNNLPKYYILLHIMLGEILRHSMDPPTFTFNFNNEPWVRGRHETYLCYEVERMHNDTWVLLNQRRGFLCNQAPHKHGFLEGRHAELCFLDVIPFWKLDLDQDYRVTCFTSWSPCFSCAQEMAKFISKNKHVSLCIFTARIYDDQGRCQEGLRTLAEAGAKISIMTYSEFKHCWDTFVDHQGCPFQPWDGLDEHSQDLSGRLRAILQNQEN
GC-B act: human GC-B receptor activators, primary screen, HEK293 GC-B cells, cGMP TR-FRET, EC30 CNP; 0% at EC30 CNP, 100% saturating CNP; activation, % at 10 µM; Atrial natriuretic peptide receptor 2 (Homo sapiens), P20594; 0.11% of 370,000 active;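 active = activation at 10 µM reaching about 35% in either raw or pattern-adjusted values, limit read from the data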
PfG6PD inh: PfG6PD enzyme inhibitors, primary screen, biochemical, fluorescence intensity, uHTS; glucose-6-phosphate dehydrogenase-6-phosphogluconolactonase (Plasmodium falciparum 3D7); PfGluPho enzyme, NADPH resazurin-diaphorase fluorescence; inhibition, % at 20 µM; 0.78% of 350,000 active; AID 504690, 2011;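 active = inhibition reaching at least a set limit at 20 µM in the primary screen, cut at about 59% in these data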;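 also: 0% = DMSO wells with substrate and 100% = DMSO wells lacking glucose-6-phosphate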
* hit, by the source's call; nt = no result shown.

SMILES | A3A deaminase | GC-A act | Neddyl block | A3G deaminase | GC-B act | PfG6PD inh
CCOc1cc(N2CCOCC2)c(OCC)cc1NC(=O)COC(=O)c1ccc([N+](=O)[O-])o1 | 3 | 37 | -29 | 0 | 37* | 43
Cc1ccc(-n2nc3c(N4CCC(C(=O)NCc5cccc(F)c5)CC4)nnc(C)c3c2C)cc1 | 0 | nt | 42* | -6 | nt | 18
O=C(O)c1ccc(-n2cccc2/C=N\NC(=O)c2cc3cc(Br)ccc3o2)cc1 | 94 | -6 | 47* | 71 | -1 | 32
Cc1cc(S(=O)(=O)c2ccc([N+](=O)[O-])cn2)ccc1Br | -3 | 20 | -9 | -5 | 37* | 10
N#Cc1c2c(c(Nc3ccccc3)n3c1nc1ccccc13)CCC2 | 35 | 54* | nt | -2 | 8 | 22
Oc1cc2c(cc1C(c1ccc(Cl)c(Cl)c1)N1CCCC1)OCO2 (configuration not stated) | 6 | -36 | 12 | -2 | -11 | 62*
CC(C)(C)c1ccc(C(=O)Nc2cc(Cl)ccc2C(=O)O)cc1 | nt | -3 | nt | nt | -2 | nt
Cc1c(N=C2N=C(NC(=O)c3ccc(F)cc3)c3ccccc32)c(=O)n(-c2ccccc2)n1C | 9 | 58* | -50 | -12 | -4 | 1
CC(=O)C1=C(c2ccc(Br)cc2)C(=O)c2ccccc2C1=O | nt | 5 | -8 | nt | 9 | 106*
O=C(NCC1CCCCC1)c1cc2ccccc2cc1O | -5 | 6 | 45* | -3 | -4 | -3
C=CC[C@@]1(c2ccc(Br)cc2OC)Oc2ccccc2-c2nccnc21 | nt | -9 | nt | nt | -15 | nt
CC(=O)Nc1cccc(-c2cc(NC(C)=O)c3ncc(-c4cccc(C(C)=O)c4)n3c2)c1 | nt | 4 | -5 | nt | 12 | nt
O=S1(=O)c2ccccc2-c2c(nnn2CC2CCCCC2)CN1C1CC1 | nt | -9 | nt | nt | -3 | nt
Cc1nc(-c2ccccc2)ccc1C(=O)O | -2 | 0 | 14 | -5 | 3 | 3
CCOC(=O)CC[C@H]1CC[C@]2(CCCN(C(=O)c3cccnc3)C2)O1 | nt | 0 | nt | nt | 7 | nt
c1csc(CNc2ncnc3ccc(-c4ccoc4)cc23)c1 | 3 | 31 | 9 | -3 | 28 | 1
COc1ccc(-c2cc(C(=O)N(C3CCCCC3)C3CCCCC3)no2)cc1 | nt | -2 | nt | nt | -1 | nt
NC(=O)c1ccc[n+]([C@H]2O[C@@H](COP(=O)([O-])OP(=O)(O)OC[C@H]3O[C@@H](n4cnc5c(N)ncnc54)[C@H](O)[C@@H]3O)[C@H](O)[C@@H]2O)c1 | 3 | nt | 52* | -1 | nt | 0
Cc1cc(C)c(S(=O)(=O)/N=C2/C=C(Sc3ncn[nH]3)C(=O)c3ccccc32)cc1C | nt | -15 | -7 | nt | -6 | 109*
C(=N\n1cnnc1)/c1cccc(OCCOc2ccccc2)c1 | -2 | 3 | 0 | -6 | -3 | 7
Cn1c(N)c(C(=O)COC(=O)c2cc(S(=O)(=O)N3CCOCC3)ccc2F)c(=O)n(C)c1=O | 2 | 26 | 3 | -3 | 37* | 19
Cc1nc2ccc(NC(=O)c3cc([N+](=O)[O-])cc([N+](=O)[O-])c3Cl)cc2s1 | nt | 80* | -22 | nt | 21 | 32
Cc1ccc(C2CC(=O)Oc3cc(O)ccc32)cc1 (configuration not stated) | -6 | 57* | -5 | -14 | 10 | -4
Cc1cccc(NC(=O)[C@H]2CC(=O)O[C@@H]2c2ccccc2)c1C | nt | 0 | nt | nt | 13 | nt
COc1ccc(CNC(=O)c2cccc3c(-c4cccc(C(N)=O)c4)coc23)cc1OC | nt | 33 | 0 | nt | 38* | nt
N=C1C(c2nc3ccccc3[nH]2)=C(O)CN1c1ccccc1 | -3 | 0 | 35 | -8 | -4 | 0
CCOC(=O)/C(=N/Nc1ccccc1OC)N1CCCc2ccccc21 | -1 | -6 | 13 | 20 | -3 | 23
N#CC1=C(N)SC(N)=C(C#N)C1Cc1ccccc1 | -5 | 4 | -348 | 48* | 4 | 27
